Screening results: PubChem BioAssay, National Center for Advancing Translational Sciences (NCATS)
Only a selection was taken, and hits are over-represented in it overall.
IMPase Li cell: qHTS Assay for Identifying the Cell-Membrane Permeable IMPase Inhibitors: Potentiation with Lithium. CHO-M1 cells, IP1 TR-FRET (IP-One), carbachol + lithium. Potency, µM (series often up to 59.4 µM), inactives show at the top dose activity, negative = IMPase inhibition, actives largely listed as inhibitors. actives 0.35% (n = 210,000). AID 1457, 2008;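 note: IP1 builds up when IMPase is blocked and the TR-FRET signal falls; potency is the fitted concentration of half-maximal effect; plate controls were basal vehicle for no effect and high inhibitor control for full effect; nearly all actives have a fitted effect of over 50% in size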
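CHO cells stably expressing M1 receptor (2000/well, cultured 16–30 h) treated 30 min at 37C with compound plus low lithium. Cytosolic IP1 by TR-FRET (665/620 ratio and 620 channel) after 10 min lysis; AC50 by Hill fit.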
IMPase inh: qHTS Assay for Identifying the Cell-Membrane Permeable IMPase Inhibitors; CHO-M1 cells, IP1 accumulation, HTRF TR-FRET ratio; 120,000 tested, under 10 active; Inositol monophosphatase 1 (Rattus norvegicus), P97697; inhibition (IP1 accumulation), % at 46.1 µM; active = well fitted curve in the direction sought with a large enough effect in the signal ratio, not every such curve was filed as active; inconclusive = small, poorly fitted or top-dose-only effect, or a change in a side signal; inactive = no such curve, though single readings can be large or run the other way; the % refers to the signal ratio;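 note: cells stimulated with carbachol in lithium chloride buffer; plate controls were DMSO basal wells for no effect and reference inhibitor wells for full effect; higher means more IMPase inhibition seen as more IP1 and lower FRET ratio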
Target sequence (P97697 whole entry, looked up): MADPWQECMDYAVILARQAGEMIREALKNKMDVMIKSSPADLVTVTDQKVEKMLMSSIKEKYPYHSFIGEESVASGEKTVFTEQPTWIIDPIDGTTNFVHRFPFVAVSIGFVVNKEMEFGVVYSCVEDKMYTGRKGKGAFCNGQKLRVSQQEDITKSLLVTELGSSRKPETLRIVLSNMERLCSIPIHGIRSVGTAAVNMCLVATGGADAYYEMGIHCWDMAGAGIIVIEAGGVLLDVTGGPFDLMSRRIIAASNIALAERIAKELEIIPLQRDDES
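Carbachol-driven Gq signalling in CHO-M1 cells (2000/well) generates IP1. Compounds that block IMPase raise IP1 and so reduce the FRET signal from Eu-anti-IP1 and d2-IP1 after a 10 min room-temperature lysis.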
NPSR antagonist: qHTS Assay for Antagonists of the Neuropeptide S Receptor: cAMP Signal Transduction. Q6W5P4. actives 1% (n = 220,000). AID 1461, 2008. CHO-NPSR cells, cAMP TR-FRET, antagonist mode. Potency, µM (doses to about 38.3 µM), inactives show at the top dose activity change, negative = inhibition, usual class: inhibitors; note: potency is the fitted concentration of half-maximal effect; nearly all actives have a fitted effect of over 50% in size
Starred values were filed as active, the others as inactive; ! = not confirmed by another sample; [ ] = remark or other dose. Unless noted, calls come from the whole dose curve; as a rule, active = well fitted curve in the direction sought with a large enough effect; inconclusive = small, poorly fitted or top-dose-only effect, or another doubt; inactive = no such curve, though single readings can be large; an effect the other way counts as inactive or inconclusive. Unless noted, % is set by controls: 0 for no effect and ±100 for the full control effect.

C[C@]12Cc3cn4c(nc3C=C1CC[C@H]1[C@@H]2CC[C@@]2(C)[C@H]1CC[C@@]2(O)C#N)nc1ccccc14 was read as IMPase inh 2.
For C/C=C(\C)C(=O)O[C@@H]1C(C)=C2[C@H]([C@@H]1OC(=O)CCCCCCC)[C@@](C)(OC(C)=O)C[C@@H](OC(=O)CCC)[C@@]1(O)[C@H]2OC(=O)[C@]1(C)O the results were IMPase inh 10.
Cc1nc2ccccc2cc1C[N+]12CN3CN(CN(C3)C1)C2 was read as IMPase Li cell -7%.
For N#CCc1ccccc1 the results were IMPase Li cell -5%.
`Cc1ccc(S(=O)ON2CCC(C(=O)O)(c3ccccc3)CC2)cc1` (centres undefined) gave IMPase Li cell -6%.
Screening Cc1cc(C)cc(N2C(=O)NC(=O)/C(=C\C=C\c3ccco3)C2=O)c1 returned IMPase Li cell 10% and NPSR antagonist 10µM*.
For CCn1cc(C(=O)O)c(=O)c2cc3c(cc21)OCO3 the results were IMPase Li cell 7.9µM*!, IMPase inh 1[20.6 µM] and NPSR antagonist 8%.
For COc1cc2c(cc1OC)[C@]13CC[N@+]4(C)CC5=CCO[C@H]6CC(=O)N2[C@@H]1C6[C@@H]5C[C@]34O (some centres undefined) the results were IMPase Li cell 2%.
N[C@H](CCl)C(=O)O was read as IMPase inh -5.
For O=C(c1ccccc1)c1ccccc1N=Cc1c(O)[nH]c(=O)[nH]c1=O the results were IMPase Li cell 2% and NPSR antagonist 6%.
`O=c1ccc2cc(O[C@H]3OC(CO)C(O)C(O)C3O)c(O)cc2o1` (some centres undefined) gave IMPase Li cell 13µM*.
Screening Nc1nc2c(ncn2[C@@H]2O[C@H](CO)[C@@H](O)[C@@H]2O)c(=[SH+])[nH]1.O=[N+]([O-])c1ccc(O)[c]([Hg])c1 returned IMPase Li cell 23%.
For CC(C)C[C@H]1C(=O)N2CCC[C@@H]2[C@@]2(O)O[C@](NC(=O)[C@@H]3C=C4c5cccc6[nH]cc(c56)C[C@@H]4N(C)C3)(C(C)C)C(=O)N12 the results were IMPase Li cell 9% and IMPase inh 5[20.6 µM].
`O=C(O)[C@H]1[C@H](C(=O)O)[C@H]2CC[C@@H]1O2` gave IMPase inh 5.
COC(=O)C[C@]1(C(=O)OC)CN(C#N)N(c2ccc(Cl)cc2)C12c1ccccc1-c1ccccc12 was read as IMPase Li cell 11%, IMPase inh 7 and NPSR antagonist -14%[46.1 µM].
Screening CCCN1CCC[C@H](c2cccc(C#N)c2)C1 returned IMPase inh 12.
CCC1CN2CCC1CC2C(O)c1ccnc2ccc(OC)cc12 (centres undefined) was read as IMPase Li cell 20%.
For C=CCN1CCc2cccc3c2[C@@H]1Cc1ccc(O)c(O)c1-3 the results were IMPase inh -1.
`C=CCN1C[C@@H](C)N([C@H](c2ccc(C(=O)N(CC)CC)cc2)c2cccc(OC)c2)C[C@H]1C` gave IMPase inh 13.
CC(C)C[C@H]1C(=O)N2CCCC2[C@]2(O)O[C@](NC(=O)[C@@H]3C=C4c5cccc6[nH]c(Br)c(c56)C[C@H]4N(C)C3)(C(C)C)C(=O)N12 (some centres undefined) was read as IMPase Li cell 10% and NPSR antagonist 13µM*.
`CCn1cc(C(=O)N2CCCCC2)c2ccccc21` gave IMPase Li cell 5% and NPSR antagonist 5%.
Screening COC(=O)C1(O)CC2OC1(C)n1c3ccccc3c3c4c(c5c6ccccc6n2c5c31)C(=O)NC4 (centres undefined) returned IMPase Li cell -4%.
O=C(O)/C=C\c1ccc[c]([Sb])c1 was read as IMPase Li cell -7%.
For N[C@H](CCP(=O)(O)O)C(=O)O the results were IMPase Li cell -4% and IMPase inh 5.
Screening O=C(O)c1ccc2c(c1)C1C(Cl)C(Sc3ccccc3[N+](=O)[O-])CC1C(c1cccc([N+](=O)[O-])c1)N2 (centres undefined) returned IMPase Li cell 7% and NPSR antagonist -45%.
Screening CN(C)CCCc1cccnc1 returned IMPase Li cell 3%.
O=C(Cn1cc(C(=O)c2ccccc2F)c2ccccc21)NCc1ccco1 was read as IMPase Li cell 8.9µM*, IMPase inh 6 and NPSR antagonist inconclusive.
CCCCN1C(=O)/C(=C/C=C/c2ccco2)C(=O)NC1=S was read as IMPase Li cell 1%, IMPase inh -6 and NPSR antagonist -21%[46.1 µM].
`Cc1ccc(-c2nc3ccc(C)cn3c2CC(=O)N(C)C)cc1` gave IMPase Li cell 3%.
`Cc1cc(C=C2C(=O)NC(=S)NC2=O)c(C)n1-c1ccc2c(c1)OCO2` gave IMPase Li cell 11%, IMPase inh -3 and NPSR antagonist 13µM*.
Cc1ccccc1N1C(=O)NC(=O)/C(=C\c2cc(Br)c(N3CCOCC3)o2)C1=O was read as IMPase Li cell 9%, IMPase inh -2 and NPSR antagonist 13µM*.
For CCc1ccc(N2C(=O)NC(=O)/C(=C\C=C\c3ccco3)C2=O)cc1 the results were NPSR antagonist 10µM*.
c1ccc(CCCN2CCN(CCOC(c3ccccc3)c3ccccc3)CC2)cc1 was read as IMPase Li cell 34%, IMPase inh 16 and NPSR antagonist 16µM*.
For CCOc1cccc(=NC2CCCCC2)c2c(C)n(C)c(C)c12 the results were NPSR antagonist 7.9µM*.
For Cn1ncnc2c(=O)n(C)c(=O)nc1-2 the results were IMPase Li cell 21%[38.3 µM], IMPase inh 5 and NPSR antagonist 1µM*.
Screening CN(C)C1C(=O)C(C(N)=O)=C(O)[C@@]2(O)C(=O)C3=C(O)c4c(O)cccc4[C@@](C)(O)C3[C@H](O)C12 (some centres undefined) returned IMPase Li cell 3.2µM*.
